The values below come from PubChem BioAssay (NCATS).

Active and inactive are the calls of the source. No rule for the calls is given here. Where only a bound is given, the exact number is not on record here.
Potency is read from the fitted curve at half-maximal effect.

The assay has as its system HIV-1 nucleocapsid protein NCp7 (binding to TG oligonucleotide). Nature of the assay: HIV Nucleocapsid (AID 346).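 Also: potency is for inhibitors that block NC binding and lower polarization.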 The settings on record: HIV-1 NC / fluorescein-TGTGTGTG probe, fluorescence polarization. The method in brief:
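Fluorescence polarization binding of 100 nM HIV-1 NC to 10 nM fluorescein-labelled TG4xF oligonucleotide. Buffer was Hepes pH 7.5 with 250mM NaCl, 1uM ZnCl2, TCEP and 2-mercaptoethanol. Compounds were incubated 1 hr at room temperature before the read.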
For the compound `c1ccc(CNc2ncncc2-c2ccc3c(c2)OCO3)cc1`, the Potency was > 20 µM (inactive).

As for `O=S(=O)(c1ccccc1)N1CCC2(CCN(Cc3nccs3)CC2)CC1`, the Potency was > 20 µM (inactive).

With `COc1ccccc1CNc1ccnc(-c2ccc(N(C)C)cc2)n1`, the Potency is > 20 µM (inactive).

Consider `O=c1c(-c2ccccc2)nc2cncnc2n1Cc1ccccc1`, for which the Potency was > 20 µM (inactive).

As to `O=c1c(-c2ccccc2)nc2cnc(N3CCOCC3)nc2n1-c1ccccc1`, the Potency was > 20 µM (inactive).

For `COc1ccc(CNc2ncnc3ccc(-c4c(C)noc4C)cc23)c(OC)c1`, the Potency is > 20 µM (inactive).

As for `O=C(c1ccncc1)N1CCC2(CC1)CN(Cc1cc(C(F)(F)F)cc(C(F)(F)F)c1)C2`, the Potency is > 20 µM (inactive).

As for `COc1ccc(-c2nc3cnc(N4CCNCC4)nc3n(Cc3ccc(F)cc3)c2=O)cc1`, the Potency is > 20 µM (inactive).

As to `CS(=O)(=O)N1CCC2(CCN(C(=O)Nc3cccc(C#N)c3)CC2)CC1`, the Potency was > 20 µM (inactive).

For the compound `O=c1c(-c2cc(F)cc(F)c2)nc2cncnc2n1Cc1ccccc1`, the Potency was > 20 µM (inactive).

In the case of `COCC(=O)N1CCC2(CCCN(c3ccccn3)C2)CC1`, the Potency was > 20 µM (inactive).

Consider `CS(=O)(=O)N1CCC2(CC1)CN(Cc1cc(C(F)(F)F)cc(C(F)(F)F)c1)C2`, for which the Potency was > 20 µM (inactive).

For `Cc1ccccc1-c1cncnc1N1CCNCC1`, the Potency was > 20 µM (inactive).

Turning to `CCNc1ncc2nc(-c3cccs3)c(=O)n(C)c2n1`, the Potency was > 20 µM (inactive).

With `COc1cccc(-c2cncnc2NCc2cnc(C)cn2)c1`, the Potency is > 20 µM (inactive).

As to `COc1ccccc1CN1CCC2(CC1)CCN(C(=O)c1ccco1)CC2`, the Potency is > 20 µM (inactive).

On to `O=c1c(-c2cccs2)nc2cncnc2n1Cc1ccccc1`, for which the Potency was > 20 µM (inactive).

As for `CNc1ncnc2ccc(-c3ccccc3C#N)cc12`, the Potency is > 20 µM (inactive).

As for `CN(C)c1ncc2nc(-c3cccs3)c(=O)n(C3CC3)c2n1`, the Potency is 0.297 µM (active).

As for `COc1cccc(-c2nccc(NCc3cccc(C)c3)n2)c1`, the Potency is > 20 µM (inactive).

For `CN(Cc1ccco1)c1ncnc2ccc(-c3ccccc3C#N)cc12`, the Potency was > 20 µM (inactive).

As for `COc1ncc2nc(-c3ccccc3)c(=O)n(CCC#N)c2n1`, the Potency was > 20 µM (inactive).

For the compound `Cn1c(=O)c(-c2ccc(Cl)cc2)nc2cnc(N3CCNCC3)nc21`, the Potency was > 20 µM (inactive).

As to `Cc1cnc(CNc2ncnc3ccc(-c4ccc5c(c4)OCO5)cc23)cn1`, the Potency was > 20 µM (inactive).

For `CN1CCN(c2ncc3ncc(=O)n(CCC#N)c3n2)CC1`, the Potency is > 20 µM (inactive).

Regarding `N#Cc1cccc(NC(=O)N2CC3(CCN(C(=O)c4cccc(F)c4)CC3)C2)c1`, the Potency is > 20 µM (inactive).

Take `Cn1c(=O)c(-c2ccc(Cl)cc2)nc2cnc(OCc3ccccc3)nc21`: the Potency is > 20 µM (inactive).

Regarding `COc1ccc2[nH]cc(CCNc3ncncc3-c3ccc(N(C)C)cc3)c2c1`, the Potency was > 20 µM (inactive).

As to `O=c1c(-c2ccc(F)cc2)nc2cnc(Nc3ccccc3)nc2n1C[C@H]1CCCO1`, the Potency is > 20 µM (inactive).

In the case of `CN1CCN(c2ncncc2-c2cccnc2)CC1`, the Potency was > 20 µM (inactive).

Turning to `COc1ccc(C(=O)N2CCC3(CCCN(C(=O)Nc4cccc(F)c4)C3)CC2)cc1`, the Potency is > 20 µM (inactive).

As to `COc1ncc2nc(-c3cc(F)cc(F)c3)c(=O)n(C3CC3)c2n1`, the Potency was > 20 µM (inactive).

Take `COc1ccccc1CN1CCC2(CCNCC2)CC1`: the Potency is > 20 µM (inactive).

For `COc1ccc(Oc2ncc3ncc(=O)n(C4CC4)c3n2)cc1`, the Potency is > 20 µM (inactive).

Consider `COC(=O)N1CCC2(CCCN(Cc3ccccc3OC)C2)CC1`, for which the Potency is > 20 µM (inactive).

For `O=C(c1cc(C(F)(F)F)cc(C(F)(F)F)c1)N1CCC2(CCCN(c3ncccn3)C2)CC1`, the Potency was > 20 µM (inactive).

For the compound `COCCn1c(=O)c(-c2cn(C)c3ccccc23)nc2cnc(Oc3cccc(Cl)c3)nc21`, the Potency was > 20 µM (inactive).

For `CNc1ncncc1-c1ccccc1CN(C)C`, the Potency is > 20 µM (inactive).

With `O=c1cnc2cnc(Oc3ccccc3)nc2n1Cc1ccc(F)cc1`, the Potency is > 20 µM (inactive).
